Compound activity as filed in PubChem BioAssay.
Most compounds without a hit are left out; they make up all but 7.9% or so of the library.
HCMV antiviral – human cytomegalovirus inhibition. HFF cells, HCMV-luciferase reporter, 72 h; stronger effect = lower value. activity change, negative = inhibition, % at 57.5 µM. 410,000 tested, 4.5% active; in the data active = activity change below about -60%; inconclusive = no clear call, values can overlap the other calls; inactive = above about -39%
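Two-dose cell screen: HFF monolayers treated with compounds and infected with luciferase-expressing HCMV at 1 PFU/cell, 72 h at 37C, then lysed for luciferase measurement.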
MARV entry inh – Marburg virus entry inhibition | Marburg virus pseudotyped entry inhibition, cell reporter | Potency, µM (titrated, usually from 37.8 µM), for the others: top-dose activity change, negative = inhibition, usual class: inhibitors | 300,000 tested, 1.8% active; calls by dose curve; tested in HEK293 cells; note: potency is the fitted concentration of half-maximal effect
LASV entry inh – blocks Lassa virus binding to or entry into cells; 300,000 tested, 1.2% active; Lassa virus pseudotype entry inhibition, cell reporter; Potency, µM (doses to about 37.9 µM), inactives show at the top dose activity change, negative = inhibition, most hits filed as inhibitors; calls by dose curve; tested in HEK293 cells; note: potency is the fitted concentration of half-maximal effect; nearly all actives have a fitted effect of over 50% in size
FMDV antiviral – foot and mouth disease virus antiviral activity; FMDV antiviral cell-based qHTS; Potency, µM (doses to about 57.9 µM), for inactives: at the top dose activity change, negative = inhibition, hits mostly inhibitors; 410,000 tested, 1.2% active; calls by dose curve; tested in HEK293T cells; note: read-out not given here; potency is the fitted concentration of half-maximal effect; nearly all actives have a fitted effect of over 45% in size
HCV inhibitor – HCV inhibition; Potency, µM (series often up to 41.8 µM), for the others: at the top dose activity change, negative = inhibition, actives largely listed as inhibitors; Huh7.5.1 HCVcc-Cre infection, luciferase reporter, 44 h; AID 651820; 340,000 tested, 3.4% active; active = well fitted inhibition curve with a large enough effect; inconclusive = small, poorly fitted or top-dose-only effect, or another doubt; inactive = no such curve, though single readings can be large or run the other way; note: potency is the fitted concentration of half-maximal effect
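Seed cells (1,000/well) for 4 h; treat with compound and infect with HCVcc-Cre, moi about 0.5. Incubate 44 h, then detect luciferase activity.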
* hit, by the source's call; ? = inconclusive; · = no result given; [ ] = another dose, or the depositor's remark. % is set by controls: 0 for no effect and ±100 for the full control effect.

SMILES	HCMV antiviral	MARV entry inh	LASV entry inh	FMDV antiviral	HCV inhibitor
CCn1c(-c2ccc(N)cc2)nc2ccccc21	161	·	·	16%	10%
Cc1cc(C)cc(-n2ccnc2SCC(=O)Nc2ccc(C)cc2C)c1	-23	·	?	-24%	·
COc1ccccc1-c1cn[nH]c1-c1ccc(O)cc1O	-40	·	·	?	?
C=C(C)C1CC=C(C)/C(=N/NC(=O)CCC(=O)Nc2ccccc2Cl)C1 (centres undefined)	-10	-18%[46.1 µM]	8%[46.1 µM]	10%	-17%
CC1(Cc2ccccc2OC(F)(F)F)C(=O)Nc2ccc(-c3ccsc3)cc21 (centres undefined)	-75*	·	·	0%	·
CCOc1cc2[nH]c(=O)n(CCCCC(=O)N3CCN(c4ccccc4OC)CC3)c(=O)c2cc1OCC	2	·	2%[46.1 µM]	-12%	·
O=C(Cn1ncc(Cl)c(Cl)c1=O)N1CCN(S(=O)(=O)c2ccc3ccccc3c2)CC1	-86*	1.8µM*	?	28µM*	5.6µM*
CC1=C(n2c(=O)c(-c3ccccc3)nc3ccccc32)C(=O)Nc2ccccc2N1	17	·	·	·	·
Cc1ccc(NC(=O)c2ccncc2)cc1S(=O)(=O)N(C)C	1	-16%	-24%	-3%	0%
CCOC(=O)c1c(N)n(CCCOC(=O)c2ccco2)c2nc3ccccc3nc12	-21	?	?	?	11µM*
CCCCCCCCCCCCCCCCCC(=O)O[C@H](CC(=O)O)C[N+](C)(C)C	·	18%	·	·	·
O=C(CSc1nc2ccccc2c(=O)n1-c1ccc(F)cc1)NCc1ccco1	-5	?	-1%	-22%	-16%
CN(C)C(=O)c1ccc(NC(=O)c2cccc(S(=O)(=O)N3CCN(Cc4ccccc4)CC3)c2)cc1	18	·	·	?	?
CC(NC(=O)C1CC12CCC2)c1ccccc1 (centres undefined)	-61*	13%	5%	9%	6%
O=C(Nc1ccc2c(c1)OCCO2)c1ccc(Cl)cc1Cl	29	?	?	-9%	-29%
COc1ccccc1NC(=O)CSc1nnc(NC(=O)C2CC2)s1	38	7%[46.1 µM]	-24%	-12%	-15%
CN1CCC(N(C)S(=O)(=O)c2ccc(NC(=O)COc3ccc(Cl)cc3)cc2)CC1	-34	·	·	-28%	13µM*
CC1=C(C(=O)Nc2ccc(C)cc2C)C(c2ccc(Br)cc2)n2ncc(C(=O)Nc3cccc(C)c3)c2N1 (centres undefined)	-1	·	13%[46.1 µM]	-2%	·
CC(=O)NC(CCc1ccc(Cl)c(Cl)c1)c1cccc(O)c(=O)c1 (centres undefined)	-27	·	·	?	·
O=C(CCn1c(=O)c2cccn2c2cccnc21)NCc1ccccc1Cl	-26	·	8%[46.1 µM]	10%	·
C#CCNC(=O)c1cc(-c2ccccc2)sc1N	-14	·	·	15%	·
CCOC(=O)C1CCN(CCC(=O)Nc2ccc(C)c(C)c2)CC1	-67*	·	·	-7%	-15%
C=C(C)COc1ccc(-c2nc(N)ncc2-c2ccc(OC)c(OC)c2)c(O)c1	118	13µM*	-2%[46.1 µM]	-22%	?
C[C@@H]1C=C[C@](Cc2ccccc2)(C(=O)NCCc2c[nH]c3ccccc23)N1C(=O)c1ccccc1	?	?	8.2µM*	6%	-10%[8.37 µM]
Cc1c(C(=O)N(C)C2CCOC2)cnn1-c1ncc2c(n1)-c1ccccc1CCC2 (centres undefined)	·	·	·	46%	·
SMILES	HCMV antiviral	MARV entry inh	LASV entry inh	FMDV antiviral	HCV inhibitor
CC1(C)Cc2c(C#N)c(N3CCN(C(=O)c4ccccc4Cl)CC3)nc(-c3ccco3)c2CS1	-4	-26%	?	?	?
O=c1c2ccccc2ccc2ccccc12	-104*	·	·	7%	-4%
Cn1c(-c2ccccc2)cc2c3no[n+]([O-])c3ccc21	-102*	3.5µM*	4.5µM*	5%	2.5µM*
CCOc1ccc(-c2ccc(NS(=O)(=O)c3ccc(C)cc3)cc2)nn1	-10	·	-1%[46.1 µM]	29%	·
COc1ccc(/C=N/Nc2nccnc2Cl)c(OC)c1	-10	21%[46.1 µM]	?	19%	-30%
COc1ccc(CCNC(=O)C(=O)NCC(c2cccs2)S(=O)(=O)c2ccccc2)cc1 (centres undefined)	-24	·	-3%[46.1 µM]	28µM*	·
Cc1cccc(N2CCN(C(=O)c3[nH]c(C(F)(F)F)nc3-c3ccccc3)CC2)c1C	-87*	·	·	-10%	·
COc1cc(NC(=O)CN2C(=O)C(=O)N(C3CCCC3)C2=O)cc(OC)c1	-99*	·	·	-15%	-21%
COC(=O)CC1C(=O)NCCN1C(=S)Nc1cc(C)cc(C)c1 (centres undefined)	-33	-6%	0%	-20%	8%
Cc1nnc(Nc2ccc(O)cc2)[nH]c1=O	-20	3%[46.1 µM]	6%	10%	14µM*
CN1CCc2cc3c(c4c2[C@H]1[C@H](O)c1ccccc1-4)OCO3	-71*	-5%	-23%	-16%	-3%[8.37 µM]
O=C(NC1CC1)C1CCN(S(=O)(=O)c2ccc(Cl)c([N+](=O)[O-])c2)CC1	-103*	·	·	?	13µM*
CCOC(=O)c1ccc2nc(C)c3c(c2c1)OC(C)C3 (centres undefined)	-36	-5%	-26%	-22%	10µM*
CN(Cc1ccc(F)cc1)S(=O)(=O)c1nnc(NC(=O)c2ccc(F)cc2)s1	0	·	7%[46.1 µM]	-1%	·
COc1ccccc1N(C)S(=O)(=O)c1ccc(C(=O)OC(C)C(=O)NCc2ccc3c(c2)OCO3)cc1 (centres undefined)	-25	·	·	?	11µM*
COc1ccc(CCN2C(=O)c3[nH]nc(-c4ccccc4O)c3C2c2cccc(OC)c2)cc1 (centres undefined)	-71*	13µM*	?	-12%	·
CC(C)(C)SC(=O)CC1NS(=O)(=O)OC2CCCCC12 (centres undefined)	-17	·	·	-12%	2%
COc1ccc(-c2nn(C)c3sc(C(=O)Nc4cc(OC)c(OC)c(OC)c4)cc23)cc1OC	-98*	?	?	-11%	·
COc1ccc(O)c(C(=O)CC(=O)c2ccc(F)cc2)c1	4	13µM*	10µM*	0%	-8%
Cc1ccc(C(=O)Nc2ccc(C(=O)OCc3cc(=O)n4c5c(sc4n3)CCCC5)cc2)cc1	?	·	21%[46.1 µM]	-15%	·
COCc1cc(C)nc(N/N=C/c2ccc(Cl)c(Cl)c2)c1C#N	27	-7%	1%	-10%	-3%
COc1ccc(C)cc1NC(=O)C(=O)NCC(c1cccnc1)N1CCN(c2ccccc2F)CC1 (centres undefined)	-24	·	-16%[46.1 µM]	?	·
CCOc1ccccc1NC(=O)c1ccc2c(c1)CCN2S(C)(=O)=O	0	-10%[46.1 µM]	-2%[46.1 µM]	13%	·
COc1ccc(NC(=O)N(C)[C@H]2C[C@H]3c4[nH]c5ccc(-c6ccc(OC)cc6)cc5c4CCN3C(=O)[C@H]2[C@H](C)O)cc1	-68*	·	·	-23%	·
C=CCN1C(=O)NC(=O)/C(=C/C=C/c2ccccc2)C1=O	-112*	17%	18%	?	21%
CCOc1ccc(-c2cc(CCCC(=O)Nc3cccc(OC)c3)no2)cc1	?	?	0.82µM*	?	?
O=C(Nc1ccccc1)c1cccn(Cc2ccccc2)c1=O	-31	?	?	3%	10µM*
